In PubChem BioAssay:
Where “and” joins values, the source holds several entries; their conditions need not be identical. Equal entries are not always repeated. Calls of active or inactive are those of the source.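 The calls were made as follows, unless noted: active = thallium flux through the channel raised or lowered by more than 3 SD from vehicle-only wells, actives on both sides; inactive = the rest.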

Tests used:
[1] = liver-stage malaria parasite growth inhibition, primary screen, cell-based, HepG2, luciferase luminescence, HepG2 viability (AID 624349; in the data active = parasite load remaining mostly below about 12%, no sharp cut-off; inactive = mostly above about 10%;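 also: 100% = mean of DMSO negative control wells on the same plate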); conditions: P. berghei liver stage in HepG2, luciferase luminescence, concentration not given here; parasite load remaining: stronger effect = lower value; viability: measured here: HepG2 viability without parasites
[2] = Cy5 fluorescence interference with SSB-bound oligo, artefact control for HCV NS3 helicase inhibitor project, biochemical, NIH Clinical Collection, E. coli SSB (AID 743268; call rule not given here)
[3] = system: Hepatitis C virus NS3 helicase; assay: HCV NS3 helicase inhibitors, primary screen, biochemical, fluorescence polarization, NIH Clinical Collection (AID 743270; call rule not given here); conditions: NS3 helicase binding to Cy5-dT15 DNA, stronger effect = higher value, concentration not given here
[4] = molecular target: Single-stranded DNA-binding protein (Escherichia coli (strain K12)) (UniProt P0AGE0); assay: E. coli SSB displacement from DNA, counter-screen for HCV NS3 helicase inhibitor project, biochemical, fluorescence polarization, NIH Clinical Collection (AID 743271; in the data active = inhibition above about 28%); conditions: stronger effect = higher value, concentration not given here
[5] = fluorescence interference in NS3h assay format, artefact control for HCV NS3 helicase inhibitor project, biochemical, NIH Clinical Collection (AID 743272; call rule not given here;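 also: HCV NS3 helicase with a Cy5 labelled single stranded DNA probe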); conditions: fluorescence interference counterscreen, stronger effect = lower value
[6] = molecular target: 6-phosphogluconate dehydrogenase, decarboxylating (Homo sapiens) (UniProt P52209); assay: 6PGD enzyme inhibitors, primary screen, biochemical, human, recombinant enzyme, NADPH absorbance (AID 1159550;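 active = at least 20% inhibition of 6-phosphogluconate dehydrogenase activity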); conditions: recombinant 6PGD, NADPH absorbance 341 nm; at 10 µM; stronger effect = higher value
[7] = modulation of C. elegans fzo-1 (AID 1259413; call rule not given here;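 also: fzo-1 mutant C. elegans worms in liquid wells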); conditions: C. elegans fzo-1 modulator screen, mean read-out; stronger effect = higher value
[8] = differential killing of epithelial or mesenchymal cells, primary screen, imaging, PC-3E GFP, TEM4-18 mCherry, co-culture (AID 1345086;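 active = compounds killing one labelled cell type while sparing the other, by normalised counts and ratio limits, not self-fluorescent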;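 as to all read-outs here: cells exposed to compound for 72 h before imaging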;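 as to red/green cell ratio (normalised): normalised mesenchymal count divided by normalised epithelial count so high means epithelial killing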); conditions: imaging cell counts, at 1 µM; for red/green cell ratio (normalised): actives lie on both sides, counts scaled to control wells, 1 = unselective
[9] = molecular target: Mitogen-activated protein kinase 7 (Homo sapiens) (UniProt Q13164); assay: ERK5 transactivation activators in reporter cells, primary screen, cell-based, HTS (AID 1508626;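 active = luciferase signal above three times the same-plate solvent-only control wells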;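 also: luciferase driven by Gal4-ERK5 fusion binding five Gal4 sites before minimal TATA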); conditions: HeLa Gal4-ERK5 transactivation, 18 h, at 5 µM, stronger effect = higher value
F380Y = assay: modulators of BK channel variants, profiling panel, selectivity assay, cell-based, U2OS BacMam, thallium flux, beta subunits (AID 1259406); conditions: at 30 µM;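 also: initial slope of Thallos dye fluorescence rise after thallium is added; log ratio against the mean of 0.3% DMSO vehicle wells on the same plate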
F380Y/beta2Delta = assay: as above; conditions: at 30 µM
[10] = molecular target: Calcium-activated potassium channel subunit alpha-1 (Homo sapiens) + Leucine-rich repeat-containing protein 26 (Homo sapiens) (UniProt Q12791+Q2I0M4); assay: as above; conditions: F380Y/Slo1WT/gamma1, at 30 µM
R275C = assay: as above; conditions: at 30 µM
R275C/beta1 = assay: as above; conditions: at 30 µM
R275C/beta2Delta = assay: as above; conditions: at 30 µM
[11] = sensitizers of A549 cells to miR-34 induction, primary screen, imaging, A549 dox-inducible miR-34, nuclei and caspase counts (AID 1347080;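 active = compounds whose cell count with miR-34 switched on is under 0.7 times the count with it off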); conditions: A549 miR-34 inducible, Hoechst nuclei count, 48 h
[12] = survival rescue of mitochondrial mutant cells in low glucose, primary screen, MELAS cybrids, Rieske KO mouse fibroblasts, CellTiter-Glo (AID 1508586;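 active = mean z-score across replicates of 1.96 or higher in either the MELAS or the Rieske mutant cell line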;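 also: z relative to plate mean and SD of compound and empty wells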)
[13] = molecular target: NAD(+) hydrolase SARM1 (Homo sapiens) (UniProt Q6SZW1); assay: SARM1 TIR NADase inhibitors, cell lysate, NAD-Glo luminescence (AID 1508614;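 active = compound whose remaining NAD level is above about 45 nM, limit read from the data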;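 also: higher remaining NAD means stronger inhibition of SARM1 NADase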); conditions: SAM-TIR HEK293T lysate NADase, at 1 µM, stronger effect = higher value
[14] = viability rescue of complex I mutant cybrids, primary screen, cell-based, galactose medium, ATP luminescence (AID 1645843;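 active = z-score of at least 1.8 in each of two replicates, scored against plate mean and spread of sample wells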;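 also: positive z means more ATP and so rescue of galactose-driven cybrid death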); conditions: complex I mutant cybrid cells, 72 h, stronger effect = higher value
[15] = measured here: epithelial PC-3E GFP cell survival
[16] = measured here: mesenchymal TEM4-18 mCherry cell survival
[17] = MELAS cybrid survival, CellTiter-Glo 48 h, stronger effect = higher value
[18] = Rieske KO mouse fibroblast survival, CellTiter-Glo 72 h

Chain of 6-phosphogluconate dehydrogenase, decarboxylating (Homo sapiens) (P52209 whole entry, looked up): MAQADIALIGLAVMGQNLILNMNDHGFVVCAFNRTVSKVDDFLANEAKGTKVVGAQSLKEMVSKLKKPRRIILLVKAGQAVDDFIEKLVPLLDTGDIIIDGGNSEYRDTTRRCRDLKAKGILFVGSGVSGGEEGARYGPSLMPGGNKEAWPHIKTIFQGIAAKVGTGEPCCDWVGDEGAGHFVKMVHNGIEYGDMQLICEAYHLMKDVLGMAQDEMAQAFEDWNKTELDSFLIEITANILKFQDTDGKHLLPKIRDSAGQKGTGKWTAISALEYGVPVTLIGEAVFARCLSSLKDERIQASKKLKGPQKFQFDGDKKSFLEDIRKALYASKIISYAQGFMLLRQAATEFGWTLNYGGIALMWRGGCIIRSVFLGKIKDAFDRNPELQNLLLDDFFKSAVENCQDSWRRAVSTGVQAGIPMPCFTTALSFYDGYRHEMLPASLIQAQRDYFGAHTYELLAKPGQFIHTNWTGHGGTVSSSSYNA
Chain of Calcium-activated potassium channel subunit alpha-1 (Homo sapiens) + Leucine-rich repeat-containing protein 26 (Homo sapiens) (Q2I0M4 whole entry, looked up, one chain of several): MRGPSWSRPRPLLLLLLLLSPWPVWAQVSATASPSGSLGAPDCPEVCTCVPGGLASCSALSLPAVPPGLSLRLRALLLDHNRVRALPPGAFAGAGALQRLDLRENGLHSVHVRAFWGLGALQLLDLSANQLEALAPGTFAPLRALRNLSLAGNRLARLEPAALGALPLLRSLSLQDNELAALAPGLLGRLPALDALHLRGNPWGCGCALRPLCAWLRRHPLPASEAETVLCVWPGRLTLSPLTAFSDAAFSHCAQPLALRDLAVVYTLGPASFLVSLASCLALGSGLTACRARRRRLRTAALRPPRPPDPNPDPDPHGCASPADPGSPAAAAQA
Chain of Mitogen-activated protein kinase 7 (Homo sapiens) (Q13164 whole entry, looked up, the tested form may be a part): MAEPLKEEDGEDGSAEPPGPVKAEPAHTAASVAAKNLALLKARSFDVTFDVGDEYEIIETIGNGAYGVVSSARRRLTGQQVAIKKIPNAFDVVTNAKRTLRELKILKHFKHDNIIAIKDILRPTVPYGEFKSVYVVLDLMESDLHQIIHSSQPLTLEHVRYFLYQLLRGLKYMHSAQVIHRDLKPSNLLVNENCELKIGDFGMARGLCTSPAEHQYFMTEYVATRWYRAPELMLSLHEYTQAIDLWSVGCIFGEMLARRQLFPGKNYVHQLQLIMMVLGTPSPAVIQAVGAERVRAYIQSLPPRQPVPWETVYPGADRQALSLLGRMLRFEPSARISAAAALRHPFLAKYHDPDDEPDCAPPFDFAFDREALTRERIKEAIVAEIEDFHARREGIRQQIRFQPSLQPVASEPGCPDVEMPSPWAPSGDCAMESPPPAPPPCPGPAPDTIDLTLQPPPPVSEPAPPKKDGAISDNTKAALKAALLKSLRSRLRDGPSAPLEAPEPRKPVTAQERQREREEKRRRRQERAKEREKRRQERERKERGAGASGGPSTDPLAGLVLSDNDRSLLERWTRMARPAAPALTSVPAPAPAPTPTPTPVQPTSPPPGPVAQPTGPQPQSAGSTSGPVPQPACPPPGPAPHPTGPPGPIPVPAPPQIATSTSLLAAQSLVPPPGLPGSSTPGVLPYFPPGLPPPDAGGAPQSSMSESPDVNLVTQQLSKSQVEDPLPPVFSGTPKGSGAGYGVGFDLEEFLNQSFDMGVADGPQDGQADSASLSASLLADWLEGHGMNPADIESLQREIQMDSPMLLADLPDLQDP
Chain of NAD(+) hydrolase SARM1 (Homo sapiens) (Q6SZW1 whole entry, looked up): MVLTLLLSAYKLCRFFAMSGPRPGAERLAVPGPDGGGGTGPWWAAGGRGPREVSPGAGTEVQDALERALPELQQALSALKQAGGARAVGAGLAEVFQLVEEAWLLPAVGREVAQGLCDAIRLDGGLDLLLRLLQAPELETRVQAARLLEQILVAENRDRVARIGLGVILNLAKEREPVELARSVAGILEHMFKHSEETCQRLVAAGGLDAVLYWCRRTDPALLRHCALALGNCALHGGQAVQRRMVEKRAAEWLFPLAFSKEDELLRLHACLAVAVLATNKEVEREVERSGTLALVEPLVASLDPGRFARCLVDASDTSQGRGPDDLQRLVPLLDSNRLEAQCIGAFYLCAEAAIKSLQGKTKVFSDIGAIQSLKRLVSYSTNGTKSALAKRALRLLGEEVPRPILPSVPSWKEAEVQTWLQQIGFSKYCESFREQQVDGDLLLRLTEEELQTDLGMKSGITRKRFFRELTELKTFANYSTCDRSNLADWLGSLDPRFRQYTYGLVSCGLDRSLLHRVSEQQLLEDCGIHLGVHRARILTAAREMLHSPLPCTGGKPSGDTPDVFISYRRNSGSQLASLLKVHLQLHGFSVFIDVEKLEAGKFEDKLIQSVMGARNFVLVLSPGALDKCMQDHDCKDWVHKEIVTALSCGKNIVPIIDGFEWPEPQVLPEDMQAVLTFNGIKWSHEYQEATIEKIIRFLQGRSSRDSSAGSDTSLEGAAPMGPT

COc1ccc(-c2oc3c(CC=C(C)C)c(O[C@@H]4O[C@H](CO)[C@@H](O)[C@H](O)[C@H]4O)cc(O)c3c(=O)c2O[C@@H]2O[C@@H](C)[C@H](O)[C@@H](O)[C@H]2O)cc1
inactive: parasite load remaining [1] 70.8% | fluorescence ratio [2] 1 | inhibition [3] -9.9% | inhibition [4] -2.41% | fluorescence ratio [5] 0.98 | inhibition [6] 4.03% | mean signal [7] 233 | red/green cell ratio (normalised) [8] 1.12 | luciferase signal [9] 48 AU | log fold change Tl+ flux (F380Y) 0.00269 | log fold change Tl+ flux (F380Y/beta2Delta) -0.0493 | log fold change Tl+ flux [10] -0.0341 | log fold change Tl+ flux (R275C) -0.04 | log fold change Tl+ flux (R275C/beta1) 0.009 | log fold change Tl+ flux (R275C/beta2Delta) -0.0522
68.9%: viability [1]
1.01: normalised cell number [8, 15]
1.13: normalised cell number [8, 16]

CC(=O)OCC(=O)[C@@]1(O)CC[C@H]2[C@@H]3CCC4=CC(=O)CC[C@]4(C)[C@H]3[C@@H](O)C[C@@]21C
130% and 68%: viability [1]
0.874 and 1.08: z-score [12, 18]
7330 and 6560: cell count ([11]; measured here: total cells with miR-34 induction, stronger effect = lower value)
0.523 and 1.29: fold change ([11]; measured here: relative caspase fold change +Dox/-Dox)
7860 and 8520: cell count ([11]; measured here: total cells without miR-34 induction)
inactive: parasite load remaining [1] 82.4% and 26% | fluorescence ratio [2] 0.96 | inhibition [3] -0.45% | inhibition [4] 1.81% | fluorescence ratio [5] 0.96 | inhibition [6] 8.37% | fold change ([11]; stronger effect = lower value, cell number ratio, induced over uninduced) 0.933 and 0.77 | z-score [12, 17] 0.499 and 0.396 | remaining NAD [13] 10 nM | luciferase signal [9] 36 AU | z-score [14] -0.03 and 0.39 | log fold change Tl+ flux (F380Y) -0.0118 | log fold change Tl+ flux (F380Y/beta2Delta) 0.0163 | log fold change Tl+ flux [10] 0.0135 | log fold change Tl+ flux (R275C) -0.0512 | log fold change Tl+ flux (R275C/beta1) -0.0363 | log fold change Tl+ flux (R275C/beta2Delta) -0.0239

CC(CCc1ccccc1)NCC(O)c1ccc(O)c(C(N)=O)c1 (stereo not given)
-0.173 and -0.159: z-score [12, 18]
inactive: fluorescence ratio [2] 1.06 | inhibition [3] -2.27% | inhibition [4] -5.05% | fluorescence ratio [5] 1.02 | inhibition [6] 0.489% | mean signal [7] 243 | red/green cell ratio (normalised) [8] 1.34 | z-score [12, 17] -0.172 and 0.637 | remaining NAD [13] 10 nM | luciferase signal [9] 116 AU | z-score [14] -0.94 and 0.995 | log fold change Tl+ flux (F380Y) 0.0689 | log fold change Tl+ flux (F380Y/beta2Delta) 0.0329 | log fold change Tl+ flux [10] 0.00974 | log fold change Tl+ flux (R275C) -0.0121 | log fold change Tl+ flux (R275C/beta1) 0.0332 | log fold change Tl+ flux (R275C/beta2Delta) 0.0956
1.24: normalised cell number [8, 16]
0.93: normalised cell number [8, 15]

Cn1cc[nH]c1=S
0.1 and 0.646 and -0.619: z-score [12, 18]
inactive: fluorescence ratio [2] 1.03 | inhibition [3] -3.18% | inhibition [4] -5.05% | fluorescence ratio [5] 1.03 | inhibition [6] -12.3% | mean signal [7] 225 | red/green cell ratio (normalised) [8] 0.96 | z-score [12, 17] -0.106 and 0.275 and 0.138 | remaining NAD [13] 10 nM | luciferase signal [9] 92 AU | z-score [14] 1.27 and 0.25 | log fold change Tl+ flux (F380Y) 0.00366 | log fold change Tl+ flux (F380Y/beta2Delta) -0.00456 | log fold change Tl+ flux [10] -0.014 | log fold change Tl+ flux (R275C) -0.00969 | log fold change Tl+ flux (R275C/beta1) -0.000997 | log fold change Tl+ flux (R275C/beta2Delta) -0.0252
1.08: normalised cell number [8, 16]
1.12: normalised cell number [8, 15]
